Laboratory results reported in PubChem BioAssay AID652067 (The Scripps Research Institute Molecular Screening Center, 2013).
About 5,400 (1.5%) of roughly 370,000 compounds were called active.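 The calls were made as follows: active = activation above the mean of all tested compounds plus 3 SD (cut at about 5.5% in these data); inactive = the rest.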 Only a selection was taken, and actives are over-represented in it overall.

test system: DAF-12 nuclear receptor (Haemonchus contortus); assay: hcDAF-12 driven luciferase reporter activation – cell-based, luminescence, HEK293, lit1-tk-luc reporter, primary screen (AID 652067); settings: HEK293 hcDAF-12 lit1-tk-luc reporter, at 6.8 µM, hits give high values, 0% DMSO, 100% Δ7-dafachronic acid;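 also: 100% = response to 3 µM Δ7-dafachronic acid high control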

activation, inactive:
CCOC(=O)c1nc(-c2ccc3c(c2)OCO3)[nH]c1C 4.99%, O=C(Nc1cc(Cl)cc(Cl)c1)OCCN1CCCC12CCC(c1ccccc1)CC2 (configuration not stated) -0.18%, CCc1c(C)nc(SCC(=O)NC2CCCC2)[nH]c1=O -0.17%, COc1ccc(S[C@]2(C(=O)N(C)C)CC(=O)N(c3ccc(OC)cc3)[C@@H]2c2ccc(OC)cc2)cc1 -2.06%, O=C1Nc2ccccc2C1=NN=Cc1ccco1 1.9%, Cc1ccc(NC(=O)Nc2cc(C)nn2-c2ccccc2)cc1 -0.41%, O=C(COc1ccccc1Cl)Nc1ccc(C(=O)c2ccc(C(=O)O)cc2)cc1 -0.48%, CC(C)c1ccc(/C=C2\NC(=O)NC2=O)cc1 -2.26%, CC[C@@H](CCC(=O)N(c1ccccc1)c1ccccc1)C1CC1 -2.66%, CCOC(=O)c1c(NC(=S)SC)sc(C(=O)N2CCc3ccccc3C2)c1C -0.42%, O=C(Nc1ccccc1)O/N=C1\CCCCC1c1ccc([N+](=O)[O-])cc1[N+](=O)[O-] (configuration not stated) -1.35%, Cc1ccc(-c2nc(C3CCCN(S(=O)(=O)c4ccc(Br)s4)C3)no2)cc1 (configuration not stated) -1.74%, O=C(COc1ccccc1Cl)Nc1ccccc1C(=O)NC1CC1 0.7%, COC(=O)c1c(-c2ccc(OC)cc2)c2c(c3c4cc(OC)ccc4n(S(=O)(=O)c4ccc(F)cc4)c13)C(=O)N(C)C2 -2.09%, O=C(COC(=O)CCc1nc2ccccc2c(=O)[nH]1)Nc1ccc(N2CCOCC2)cc1 -1.31%, Cc1cc(C)n(C(=O)CCNC(=O)c2ccccc2Cl)n1 -1.04%, Cc1cccc(C2c3[nH]c4ccccc4c3CCN2C(=O)c2cc(-c3cccn3C)n[nH]2)n1 (configuration not stated) 1.83%, CNC(=O)c1sc(Nc2ccc(OCc3ccccc3)cc2)nc1C -3.73%, COCCN1CCN(C(=O)c2cc(COc3ccc(F)cc3Cl)on2)CC1 -1.75%, Cc1cc(NC(=O)COc2ccccc2C#N)no1 3.78%, CN(C)[C@H]1CCN(c2cccc3c2S(=O)(=O)N2CC[C@H](C2)O3)C1 1.72%, COc1cccc(Nc2nc(N)c([N+](=O)[O-])c(NCc3ccco3)n2)c1 -3.76%, CCCCN1CCN(C(=O)c2ccc3c(c2)NC(=O)C(C)(C)O3)CC1 0.06%, O=C(c1ccccc1)c1ccc(-c2ccccc2C(=O)NC2CCCCN(Cc3ccc(Cl)cc3)C2=O)cc1 (configuration not stated) -0.91%, O=C(COC(=O)c1ccccn1)NNC(=O)c1ccc(Br)cc1 -2.22%, COc1ccc2cc(C(=O)C3CCCN(C(=O)c4sc(C)nc4C)C3)ccc2c1 (configuration not stated) -2.25%, O=C(NC1CCCCN(Cc2ccc(Cl)cc2)C1=O)c1ccc(Br)cc1 (configuration not stated) -2.55%, CC(=O)c1c(Nc2ccccc2)sc(C(=O)c2ccccc2)c1C -2.59%, O=C(NCc1ccco1)C1CCCN(S(=O)(=O)c2ccc(Cl)s2)C1 (configuration not stated) -2.39%, O=C(NCc1cccs1)C1CCN(S(=O)(=O)c2ccccc2[N+](=O)[O-])CC1 -1.15%, CCOC(=O)C1CCN(C(=O)C(C)(C)NC(=O)Nc2ccc(F)c(F)c2)CC1 -0.52%, COc1ccc(-n2c(SCC(=O)Nc3ccc4c(c3)OCCO4)nnc2-c2ccc(Cl)cc2)cc1 -1.21%, COc1ccc(N2CCN(C(=O)CNC(=O)c3ccc(C(C)(C)C)cc3)CC2)cc1 -2.42%, CCCOc1ccc(Oc2c(Cl)cnn(Cc3cccc4ccccc34)c2=O)cc1 0.08%, CCOC(=O)c1cc2c(nc1NC(=S)Nc1ccccc1)CC(C)(CC)OC2 (configuration not stated) -0.86%, COCCN(CCOC)S(=O)(=O)c1ccc(C(=O)Nc2nc3c(s2)CCc2ccccc2-3)cc1 -3.08%, O=C(Nc1cc(F)cc(F)c1)OC1CCC12CCC(c1ccccc1)CC2 (configuration not stated) 1.63%, COC(=O)[C@H](C(C)C)N(CCCc1cn(Cc2ccccc2)nn1)S(=O)(=O)c1ccc(F)cc1Br -4.11%, COc1cccc(-n2nc(C(=O)N3CCN(Cc4ccccc4)CC3)c3ccccc3c2=O)c1 -2.27%, COCC(=O)N[C@@H]1C[C@@H]2O[C@@H](CO)CC[C@@H]2O[C@@H]1CCc1ccc(-c2ccccc2)cc1 -2.01%, Cc1cccc(C)c1NC(=O)C(c1ccc(C(F)(F)F)cc1)n1c(=O)c(-c2ccco2)nc2ccccc21 (configuration not stated) 0.34%, CCOC(=O)N1CCN(C(=O)C[C@@H]2C(=O)N(CCc3ccc(Cl)cc3)C3=CCCC[C@]32C(=O)OCC)CC1 -4.47%, COC(=O)C12C=C3CC(c4ccccc4)=C3C(=O)N1Cc1[nH]c3ccccc3c1C2 (configuration not stated) 1.08%, COc1cccc(CNC(=O)[C@H]2CCCN2C(=O)[C@H]2CCCN2C(=O)c2ccc(F)cc2)c1 2.09%, COCCCNc1nc2ccccc2nc1NS(=O)(=O)c1ccc(F)cc1 4.77%, CC1CCCCC1NC(=O)/C(C#N)=C/C=C/c1ccccc1[N+](=O)[O-] (configuration not stated) -0.31%, COc1ccc(Cn2cc(CN3[C@@H](CC(C)C)COc4cc(Br)ccc4S3(=O)=O)nn2)cc1 -0.96%, CC1CC(C)CN(CCCNC(=O)c2csc3c2CCCCC3)C1 (configuration not stated) 0.75%, Nc1nc2cc(Cl)ccc2n1N -0.75%, Cc1ccc(Cl)cc1NC(=O)C1CCCN(c2cnccn2)C1 (configuration not stated) -1.45%, CC(=O)Nc1ccc(S(=O)(=O)NC2Cc3ccccc3C2)cc1 -1.07%, CCSc1nnc(-c2cc3c(s2)-c2ccccc2CC3)o1 2.59%, CC1CCN(C(=O)c2ncn3c2C(=O)N[C@@H](C)C3)CC1 -0.73%, N[C@@H](Cc1ccccc1)C(=O)N1CCOCC1 -1.46%, C=CCN=C1NC(c2cccc(C(F)(F)F)c2)C(C(=O)OC)=C(C)N1C (configuration not stated) -0.27%, COC(=O)c1cccc(Cn2ccc3ccc(-c4ccc5ccn(C(=O)C6CCCCC6)c5c4)cc32)c1 2.46%, Cc1ccc(NC(=O)c2cc(C)nn2-c2ccccc2)c(C)c1 -2.18%, COc1cccc(C(NC(C)=O)c2nc(-c3cnc4ccccc4c3)cs2)c1 (configuration not stated) -2.08%, CCCNC(=O)Nc1ccc2c(c1)C(=O)N(C)[C@H]1CC[C@H](CC(=O)NCC3CCCCC3)O[C@@H]1CO2 1.19%, Cc1c[nH]c2cccc(-c3ccc(Cl)cc3)c12 2.81%, CCOCCCNC(=O)C(NC(=O)CNC(=O)c1ccccc1)c1ccc(C)cc1 (configuration not stated) -0.9%, CCc1ccccc1NC(=O)c1ccc2c(c1)CCN2S(C)(=O)=O -0.87%, COc1ccc(-c2noc(CCC(=O)N3CCN(c4cccc(C)c4)CC3)n2)cc1 -0.53%, C/C(=N\NC(=S)NCc1ccccc1)c1ccc(Cl)cc1 -0.65%, COC(=O)C1=C(C)N(Cc2ccccc2C(F)(F)F)C(=NCc2ccc(C(F)(F)F)cc2)NC1c1ccc(F)cc1 (configuration not stated) -0.44%, CC(CCN1CCC(C(O)(c2ccccc2)c2ccccc2)CC1)Oc1ccc(Cl)cc1 (configuration not stated) 4.67%, O=C(N=C1SC2CS(=O)(=O)CC2N1c1cc(Cl)ccc1Cl)C1CC1 (configuration not stated) -1%, Clc1cccc2c1C1CC2CCN1Cc1ccccc1 (configuration not stated) -1.68%, COc1cccc(-c2nnc(SCCOc3ccc4c(C)cc(=O)oc4c3)o2)c1 0.05%, COc1ccc(-c2cc(-c3nnc(SCC(=O)Nc4cccc5ccccc45)n3N)[nH]n2)cc1 0.47%, Cc1no[n+]([O-])c1COc1ccccc1/C=C1\NC(=S)NC1=O -0.17%

activation, active:
O=C(Nc1ccc(Cl)cc1)C1c2cccc[n+]2CC(=O)N1Cc1ccc2c(c1)OCO2 (configuration not stated) 6.69%, Cn1c(=NC(=O)C2CC2)sc2cc(F)cc(F)c21 7.5%, Cc1cc(O)c(C(=O)/C=C/c2c(F)c(F)c(F)c(F)c2F)c(=O)o1 8.11%, NC(=O)c1c(NC(=O)c2ccccc2)sc2c1CCCC2 7.46%, CCc1cc2c(=O)c(-c3ccon3)c(N)oc2cc1OC 7.31%, CC(CCc1ccccc1)NC(=O)c1cnc(Cl)c(Cl)c1 (configuration not stated) 6.18%, c1ccc2[nH]c(-c3nc4ccccc4[nH]3)nc2c1 11.1%, COc1ccc(-c2cc(C(=O)NC(Cc3c[nH]c4ccccc34)C(=O)O)c(C)o2)cc1OC (configuration not stated) 6.3%, Cc1cc(C)c2nc(NC(=O)C3CCCO3)sc2c1 (configuration not stated) 8.44%, COc1ccccc1NC(=O)c1ccc(C)s1 9.1%, CCNc1nc(-c2cc3ccccc3o2)cs1 6.62%, COc1nc(N=C(N)N)nc2c(C)cccc12 6.14%, Cc1nc2cc(NC(=O)Nc3cccc(F)c3)ccc2n1C 11.1%, Oc1cccc2ccc(/C=C/c3ccc(Br)s3)nc12 10.2%, CCS(=O)(=O)c1cc([N+](=O)[O-])c(Sc2ccccc2N)s1 7.01%, CCOC(=O)C1CCN(C(=O)CSc2cc(=O)n(C)c3ccccc23)CC1 5.88%
